Compound activity from PubChem BioAssay.
NFkB SMM: binds human NF-kappa-B p105 on microarray; Small molecule microarray, anti-His fluorescence binding; calls only; 17,000 compounds, 1.3% hits;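 active means spot fluorescence over background significantly raised, with a chance value under 7% in all four replicate spots of the compound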;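 further: probe protein is his-tagged human p50 processed subunit at 1 µg/ml; raw spot fluorescence signals with no normalization applied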
Target sequence (P19838 1-433 limits assumed): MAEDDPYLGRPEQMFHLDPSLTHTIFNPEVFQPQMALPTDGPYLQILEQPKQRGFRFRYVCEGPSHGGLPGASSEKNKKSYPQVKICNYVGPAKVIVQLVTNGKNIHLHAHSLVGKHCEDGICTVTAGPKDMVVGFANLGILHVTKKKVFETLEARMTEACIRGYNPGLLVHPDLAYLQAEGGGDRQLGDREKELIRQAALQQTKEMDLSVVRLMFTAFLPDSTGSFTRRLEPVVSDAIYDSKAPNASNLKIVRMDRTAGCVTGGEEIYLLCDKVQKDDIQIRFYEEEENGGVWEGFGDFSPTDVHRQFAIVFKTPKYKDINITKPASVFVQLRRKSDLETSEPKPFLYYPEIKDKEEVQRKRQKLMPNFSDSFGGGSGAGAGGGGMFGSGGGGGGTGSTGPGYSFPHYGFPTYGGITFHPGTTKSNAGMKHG
p53 PUMA act: re-activators of the mutant p53 pathway; SW480 PUMA-promoter luciferase, p53 mutant reactivation; activation, % at 9.98 µM; 28,000 compounds, 1.5% hits; AID 624151; in the data active means activation above about 52%
STAT3 binder: binders of human STAT3 | Small molecule microarray, His-STAT3 binding, anti-His fluorescence | calls only | 17,000 compounds, 0.2% hits;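 active means compounds whose four printed spots each show fluorescence over background unusually high for their array block, chance value under 7%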
p53 mut binder: binders of human mutant p53; small molecule microarray binding, anti-GST fluorescence; calls only; 17,000 compounds, 0.4% hits; AID 624136;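 active means compounds whose four printed spots each glow above background more than chance allows, each with a p-value under 7%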
Myc binder: binds human c-Myc on microarray; 17,000 compounds, 1.5% hits; calls only; small molecule microarray, His-c-Myc binding, anti-His fluorescence; AID 624141;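 active means spot fluorescence over background with P-value below 7% in all four replicate spots, showing protein binding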;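 further: score is binary with 100 for all four spots passing and 0 otherwise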
* marks the source's active call; other numbers are inactive results. This is a sample that favours compounds with a hit; in the whole collection about 2.6% have one here.

`C[C@H](CO)N1C[C@H](C)[C@@H](CN(C)S(=O)(=O)c2ccc(F)cc2)OCCCC[C@H](C)Oc2ccc(NC(=O)Nc3ccc(C(F)(F)F)cc3)cc2C1=O` gave NFkB SMM active, STAT3 binder inactive, p53 mut binder inactive and Myc binder inactive.
Screening Cc1ccccc1OC(C)c1nc(-c2ccccn2)no1 (stereo unspecified) returned p53 PUMA act 116*.
`CCOC(=O)c1c(-c2ccc(Cl)cc2)csc1NC(=O)C1CCCCC1C(=O)O` (stereo unspecified) gave NFkB SMM inactive, p53 PUMA act 12, STAT3 binder inactive, p53 mut binder inactive and Myc binder inactive.
COc1ccc(OCC(=O)Nc2cccc(-c3cnc4ccccc4n3)c2)cc1 was read as p53 PUMA act 92*.
`C[C@@H]1CN([C@@H](C)CO)C(=O)c2cccc(NC(=O)Nc3ccc(C(F)(F)F)cc3)c2O[C@H]1CN(C)S(=O)(=O)c1cccs1` gave NFkB SMM inactive, p53 PUMA act -10, STAT3 binder inactive, p53 mut binder inactive and Myc binder inactive.
`COc1ccc(C#Cc2ccc3c(c2)[C@]2(C(=O)N3)[C@H](c3ccc(OCCO)cc3)N3[C@H](c4ccccc4)[C@H](c4ccccc4)OC(=O)[C@H]3[C@@H]2C(=O)N2CCc3cc(OC)c(OC)cc3C2)cc1` gave NFkB SMM active, STAT3 binder inactive, p53 mut binder inactive and Myc binder inactive.
`C[C@@H]1CN([C@@H](C)CO)C(=O)c2cccc(NC(=O)C3CCCCC3)c2O[C@H]1CN(C)C(=O)Nc1cccc2ccccc12` gave p53 PUMA act -4.
`CC(C)NC(=O)N(C)C[C@H]1OCCCC[C@@H](C)Oc2ccc(NC(=O)Nc3ccc(F)cc3)cc2C(=O)N([C@H](C)CO)C[C@@H]1C` gave NFkB SMM inactive, p53 PUMA act -4, STAT3 binder inactive, p53 mut binder inactive and Myc binder inactive.
Screening C[C@H](CO)N1C[C@H](C)[C@@H](CN(C)C(=O)Cc2ccccc2)OCCCC[C@H](C)Oc2ccc(NC(=O)Nc3cccc4ccccc34)cc2C1=O returned NFkB SMM inactive, STAT3 binder inactive, p53 mut binder inactive and Myc binder inactive.
`N#Cc1ccccc1CSc1nnc(-c2ccco2)n1-c1ccccc1` gave p53 PUMA act 5.
Screening CCOC(=O)c1sc(N2C(=O)C(=O)C(C(=O)c3ccc(OC)c(C)c3)C2c2ccco2)nc1C (stereo unspecified) returned p53 PUMA act 1.
`Cc1ccc2nc(-c3ccc(NC(=O)CN4C(=O)c5ccccc5C4=O)cc3)sc2c1` gave NFkB SMM inactive, p53 PUMA act 19, STAT3 binder inactive, p53 mut binder inactive and Myc binder inactive.
`COC(=O)c1ccccc1NC(=O)CSc1nc2ccccc2c(=O)[nH]1` gave p53 PUMA act -5.
`Cc1cccc(-c2nnc(SCC(=O)Nc3ccc(Br)cc3F)o2)c1` gave p53 PUMA act 80*.
O=C1c2ccccc2C(=O)N1CCCSc1nccn1-c1cc(Cl)ccc1Cl was read as p53 PUMA act -5.
For Cc1noc(C)c1NC(=O)N(C)C[C@H]1Oc2ccc(NC(=O)C3CC3)cc2C(=O)N([C@H](C)CO)C[C@@H]1C the results were NFkB SMM inactive, p53 PUMA act -2, STAT3 binder inactive, p53 mut binder inactive and Myc binder inactive.
Screening COc1cc(C2NC(=S)NC(c3ccccc3)=C2C(C)=O)cc(Cl)c1OCC(=O)O (stereo unspecified) returned p53 PUMA act -4.
For Cn1c2ccccc2c2nnc(SCCN3CCCCC3)nc21 the results were NFkB SMM inactive, p53 PUMA act 5, STAT3 binder inactive, p53 mut binder inactive and Myc binder active.
For CCn1cc(C(C)NC(=S)Nc2cccc([N+](=O)[O-])c2)c(C)n1 (stereo unspecified) the results were NFkB SMM inactive, p53 PUMA act -2, STAT3 binder inactive, p53 mut binder inactive and Myc binder active.
COc1ccc(NC(=O)c2ccco2)c(NC(=O)CSc2ccc(Cl)cc2)c1 was read as p53 PUMA act -7.
